Laboratory results as given in PubChem BioAssay (EPA / NIEHS).
Several values for one entry are separate records, joined by “and”; a condition that tells them apart may be missing. Equal values may be shown once. Records with an inconclusive call do not appear. Some compounds were tested as several samples or in several runs, with calls that do not always agree. Activity calls are given as the source filed them. The calls were made as follows, unless noted: active = hit-call score of the fitted dose curve at least 0.9, where 1 is the maximum; inactive = score below 0.9.

Experiments:
[1] = BSK_LPS_PGE2: BioMAP Diversity Plus: LPS Assay for Prostaglandin E2 (PGE2) Biomarker Activity (AID 2283082); settings: primary human HUVEC with PBMC; actives raise or lower the signal;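 as to AC50: secreted prostaglandin E2 measured by ELISA in LPS-stimulated co-culture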
Outline: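 Primary human endothelial cells and blood mononuclear cells, co-cultured with LPS, receive test chemical; PGE2 ELISA follows at 24 h, with SRB-stained parallel cultures flagging cytotoxicity.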

[2] = read-out: Macrophage colony-stimulating factor (MCSF), CSF1 (gene 1435); assay: BSK_LPS_MCSF: BioMAP Diversity Plus: LPS Assay for Macrophage colony-stimulating factor (MCSF) Biomarker Activity (AID 2283083); settings: primary human HUVEC with PBMC; actives raise or lower the signal
Outline: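 ELISA readout of M-CSF after 24 h compound exposure in a human endothelial/PBMC co-culture. Activity, in either direction, is fitted relative to DMSO vehicle.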

[3] = read-out: Tissue Factor, F3 (gene 2152); assay: BSK_LPS_TissueFactor: BioMAP Diversity Plus: LPS Assay for Tissue Factor Biomarker Activity (AID 2283084); settings: primary human HUVEC with PBMC; actives raise or lower the signal
Outline: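 ELISA signal for cell-surface Tissue Factor (CD142) was read 24 h after compound dosing of an LPS-stimulated human endothelial–PBMC primary co-culture. Gain or loss of signal was scored relative to DMSO.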

[4] = read-out: Tumor necrosis factor (Homo sapiens) (UniProt P01375); assay: BSK_LPS_TNFa: BioMAP Diversity Plus: LPS Assay for Tumour Necrosis Factor alpha (TNFa) Biomarker Activity (AID 2283085); settings: primary human HUVEC with PBMC; actives raise or lower the signal;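 as to AC50: TNFa protein level quantified by ELISA in the co-culture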
Outline: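 ELISA-based TNFa endpoint in a human endothelial–PBMC co-culture sampled 24 h post-exposure. Curves were fitted in both directions using DMSO as baseline of activity.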

[5] = read-out: Vascular cell adhesion molecule 1 (VCAM1), VCAM1 (gene 7412); assay: BSK_LPS_VCAM1: BioMAP Diversity Plus: LPS Assay for Vascular cell adhesion molecule 1 (VCAM1) Biomarker Activity (AID 2283086); settings: primary human HUVEC with PBMC; actives raise or lower the signal
Outline: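 Measured by ELISA: VCAM-1 in LPS-activated HUVEC/PBMC co-cultures 24 h after treatment. Values reflect bidirectional fitting with DMSO as baseline.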

[6] = read-out: CD38, CD38 (gene 952); assay: BSK_SAg_CD38: BioMAP Diversity Plus: SAg Assay for CD38 Biomarker Activity (AID 2283087); settings: primary human HUVEC with PBMC; actives raise or lower the signal
Outline: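 Measures CD38 on a human endothelial/PBMC co-culture driven by SEB and TSST-1, 24 h after compound exposure, using ELISA with fluorescence detection; DMSO defines baseline for bidirectional curve fitting.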

[7] = read-out: CD40, CD40 (gene 958); assay: BSK_SAg_CD40: BioMAP Diversity Plus: SAg Assay for CD40 Biomarker Activity (AID 2283088); settings: primary human HUVEC with PBMC; actives raise or lower the signal
Outline: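 Compounds were dosed onto a human primary endothelial–PBMC co-culture, and after 24 h CD40 was quantified by ELISA using a fluorescence signal. Activity in either direction was fitted relative to DMSO.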

[8] = read-out: CD69, CD69 (gene 969); assay: BSK_SAg_CD69: BioMAP Diversity Plus: SAg Assay for CD69 Biomarker Activity (AID 2283089); settings: primary human HUVEC with PBMC; actives raise or lower the signal;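 as to AC50: cell surface CD69 protein quantified by ELISA with fluorescence detection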
Outline: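 ELISA, fluorescence read-out: CD69 on human umbilical vein endothelial cell + PBMC co-culture, 24 h post-dosing. Gain or loss of signal fitted bidirectionally against DMSO baseline.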

[9] = read-out: Monocyte Chemoattractant Protein-1 (MCP1), CCL2 (gene 6347); assay: BSK_SAg_MCP1: BioMAP Diversity Plus: SAg Assay for Monocyte Chemoattractant Protein-1 (MCP1) Biomarker Activity (AID 2283090); settings: primary human HUVEC with PBMC; actives raise or lower the signal
Outline: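 Values derive from bidirectional fitting of ELISA-measured MCP1 against DMSO controls. Readings were taken 24 h after dosing human vascular endothelial cells co-cultured with peripheral blood mononuclear cells under superantigen stimulation.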

[10] = read-out: E-selectin (Homo sapiens) (UniProt P16581); assay: BSK_SAg_Eselectin: BioMAP Diversity Plus: SAg Assay for Eselectin Biomarker Activity (AID 2283091); settings: primary human HUVEC with PBMC; actives raise or lower the signal
Outline: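 Co-culture: HUVEC + PBMC. Dose compound; 24 h. ELISA for E-selectin. Bidirectional fit vs DMSO.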

[11] = read-out: Monokine induced gamma interferon (MIG), CXCL9 (gene 4283); assay: BSK_SAg_MIG: BioMAP Diversity Plus: SAg Assay for Monokine induced gamma interferon (MIG) Biomarker Activity (AID 2283092); settings: primary human HUVEC with PBMC; actives raise or lower the signal
Outline: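 ELISA readout of MIG/CXCL9; primary human umbilical vein endothelial cells co-cultured with peripheral blood mononuclear cells; 24 h post-dose; gain/loss fit vs DMSO baseline.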

[12] = BSK_SAg_PBMCCytotoxicity: PBMC Cytotoxicity Assessment in the BioMAP Diversity Plus: SAg Assay (AID 2283093); settings: primary human HUVEC with PBMC;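 also: PBMC viability measured as Alamar Blue reduction fluorescence at 546/580 nm; fitted both ways against DMSO so a hit may be loss or gain of signal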;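 as to AC50: PBMC superantigen activated with SEB plus TSST-1 one hour after compound addition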
Outline: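 Alamar Blue reduction (6 h, 546/580 nm) reports PBMC cytotoxicity after 90 h superantigen activation (SEB, TSST-1; 20 ng/mL final each) with 1 h compound pre-treatment. Gain or loss of signal fitted versus DMSO.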

[13] = read-out: Interleukin-8 (IL8), CXCL8 (gene 3576); assay: BSK_SAg_IL8: BioMAP Diversity Plus: SAg Assay for Interleukin-8 (IL8) Biomarker Activity (AID 2283094); settings: primary human HUVEC with PBMC; actives raise or lower the signal
Outline: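 Primary human endothelial cells with PBMC, exposed 24 h; IL-8 determined by ELISA, analysed bidirectionally relative to DMSO.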

[14] = BSK_SAg_Proliferation: Cell Proliferation Assessment in the BioMAP Diversity Plus: SAg Assay (AID 2283095); settings: primary human HUVEC with PBMC;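 also: relative cell number as total protein by SRB absorbance in sub-confluent culture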
Outline: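 A human primary co-culture of umbilical vein endothelium and blood mononuclear cells receives compound; relative cell number is quantified at 96 h by SRB staining and 560 nm absorbance, with DMSO-referenced bidirectional curve fitting.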

[15] = BSK_SAg_SRB: Viability Assessment in the BioMAP Diversity Plus: SAg Assay (AID 2283096); settings: primary human HUVEC with PBMC;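 also: cells read one day after compound addition; hits may be either gain or loss of signal compared with DMSO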
Outline: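 This overt-cytotoxicity endpoint quantifies protein in human endothelial/PBMC co-cultures at 24 h using SRB absorbance (560 nm) after trichloroacetic acid fixation. Values reflect signal change from the DMSO negative control, fitted bidirectionally.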

[16] = biological target: human CYP1A2, CYP1A2 (gene 1544) (UniProt P05177); assay: NVS_ADME_hCYP1A2: NovaScreen (NVS) CYP450-related Enzyme Activity (ADME) Assay for human CYP1A2 (AID 2283102; active = hit-call score of the fitted dose curve at least 0.9, where 1 is the maximum;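 also: fluorescence from turnover of a fluorogenic substrate by recombinant insect-cell CYP1A2; potency for inhibition since loss of fluorescence marks reduced CYP1A2 activity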)
Outline: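 rec. hCYP1A2 (insect cells), cell-free; fluorogenic substrate; 0.5 h; FI read. Baseline = acetonitrile; signal loss = inhibition. 10 uM duplicate primary → conc. series for actives.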

[17] = biological target: human CYP19A1, CYP19A1 (gene 1588) (UniProt P11511); assay: NVS_ADME_hCYP19A1: NovaScreen (NVS) CYP450-related Enzyme Activity (ADME) Assay for human CYP19A1 (AID 2283098; active = hit-call score of the fitted dose curve at least 0.9, where 1 is the maximum)
Outline: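 Compounds were first screened at 10 uM in duplicate against purified enzyme, with a fluorogenic substrate and fluorescence intensity detection after 0.5 h. Inhibition appears as reduced signal against acetonitrile control.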

[18] = biological target: human CYP2B6, CYP2B6 (gene 1555) (UniProt P20813); assay: NVS_ADME_hCYP2B6: NovaScreen (NVS) CYP450-related Enzyme Activity (ADME) Assay for human CYP2B6 (AID 2283101; active = hit-call score of the fitted dose curve at least 0.9, where 1 is the maximum)
Outline: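 Fluorescence-based enzyme activity of recombinant human CYP2B6, measured 1 h post-dose against acetonitrile vehicle baseline. Screened at a single concentration of 10 uM in duplicate before concentration-response follow-up.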

[19] = biological target: human CYP2D6, CYP2D6 (gene 1565) (UniProt P10635); assay: NVS_ADME_hCYP2D6: NovaScreen (NVS) CYP450-related Enzyme Activity (ADME) Assay for human CYP2D6 (AID 2283107; active = hit-call score of the fitted dose curve at least 0.9, where 1 is the maximum)
Outline: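 Insect-cell recombinant enzyme + fluorogenic substrate, cell-free; 1 h incubation; fluorescence intensity readout. Acetonitrile = neg. ctrl/baseline. Single-point 10 uM, duplicate; follow-up concentration series.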

Measured: AC50

Sequence of E-selectin (Homo sapiens) (P16581 whole entry, looked up): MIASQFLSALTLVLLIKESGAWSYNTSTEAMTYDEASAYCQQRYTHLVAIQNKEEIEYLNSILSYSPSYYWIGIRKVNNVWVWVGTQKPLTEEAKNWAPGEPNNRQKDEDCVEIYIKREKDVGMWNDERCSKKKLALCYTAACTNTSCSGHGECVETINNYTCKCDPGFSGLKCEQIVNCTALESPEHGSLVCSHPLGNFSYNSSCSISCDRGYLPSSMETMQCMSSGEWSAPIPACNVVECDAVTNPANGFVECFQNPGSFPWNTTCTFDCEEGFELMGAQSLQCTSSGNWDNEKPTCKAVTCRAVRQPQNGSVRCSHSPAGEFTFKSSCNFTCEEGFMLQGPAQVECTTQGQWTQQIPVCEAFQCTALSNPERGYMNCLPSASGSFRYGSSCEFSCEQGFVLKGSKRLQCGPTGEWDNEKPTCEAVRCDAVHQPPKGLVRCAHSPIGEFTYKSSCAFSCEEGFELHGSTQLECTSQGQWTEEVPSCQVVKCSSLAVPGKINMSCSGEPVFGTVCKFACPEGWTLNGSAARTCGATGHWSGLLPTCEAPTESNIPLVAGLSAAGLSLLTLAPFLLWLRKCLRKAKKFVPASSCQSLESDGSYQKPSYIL
Sequence of Tumor necrosis factor (Homo sapiens) (P01375 whole entry, looked up): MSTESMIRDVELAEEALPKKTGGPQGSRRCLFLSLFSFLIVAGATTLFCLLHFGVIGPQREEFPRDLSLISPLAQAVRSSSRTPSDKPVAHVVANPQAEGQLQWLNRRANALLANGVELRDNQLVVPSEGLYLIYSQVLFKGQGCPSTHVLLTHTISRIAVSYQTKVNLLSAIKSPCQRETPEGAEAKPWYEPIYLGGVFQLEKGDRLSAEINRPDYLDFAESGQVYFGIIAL
Sequence of human CYP19A1, CYP19A1 (gene 1588) (P11511 whole entry, looked up): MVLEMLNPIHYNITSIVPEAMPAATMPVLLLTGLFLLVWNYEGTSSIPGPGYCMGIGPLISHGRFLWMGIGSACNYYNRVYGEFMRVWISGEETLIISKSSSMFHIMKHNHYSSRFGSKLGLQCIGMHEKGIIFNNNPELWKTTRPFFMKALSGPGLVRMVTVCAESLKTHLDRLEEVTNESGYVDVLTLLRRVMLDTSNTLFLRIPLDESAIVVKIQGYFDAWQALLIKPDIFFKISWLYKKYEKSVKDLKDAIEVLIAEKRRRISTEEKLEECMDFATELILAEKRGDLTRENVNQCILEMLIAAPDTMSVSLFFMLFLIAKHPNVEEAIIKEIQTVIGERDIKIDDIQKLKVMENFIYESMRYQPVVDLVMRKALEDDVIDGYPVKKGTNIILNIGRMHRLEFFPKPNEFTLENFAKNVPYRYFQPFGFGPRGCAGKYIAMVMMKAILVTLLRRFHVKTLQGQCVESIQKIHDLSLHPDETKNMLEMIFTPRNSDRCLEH
Sequence of human CYP2B6, CYP2B6 (gene 1555) (P20813 whole entry, looked up): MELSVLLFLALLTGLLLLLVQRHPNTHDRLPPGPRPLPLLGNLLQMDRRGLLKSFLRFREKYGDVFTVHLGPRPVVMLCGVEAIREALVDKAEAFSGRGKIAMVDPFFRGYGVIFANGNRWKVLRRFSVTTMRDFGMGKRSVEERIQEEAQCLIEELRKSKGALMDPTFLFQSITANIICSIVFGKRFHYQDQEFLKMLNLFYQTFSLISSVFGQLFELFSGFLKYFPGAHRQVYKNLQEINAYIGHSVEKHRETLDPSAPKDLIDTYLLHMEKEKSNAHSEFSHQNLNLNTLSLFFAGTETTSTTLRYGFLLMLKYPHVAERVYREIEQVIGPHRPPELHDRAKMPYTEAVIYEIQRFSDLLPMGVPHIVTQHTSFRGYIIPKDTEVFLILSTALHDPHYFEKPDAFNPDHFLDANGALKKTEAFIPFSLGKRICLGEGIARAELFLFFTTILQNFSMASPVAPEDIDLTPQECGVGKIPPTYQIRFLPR
Sequence of human CYP2D6, CYP2D6 (gene 1565) (P10635 whole entry, looked up): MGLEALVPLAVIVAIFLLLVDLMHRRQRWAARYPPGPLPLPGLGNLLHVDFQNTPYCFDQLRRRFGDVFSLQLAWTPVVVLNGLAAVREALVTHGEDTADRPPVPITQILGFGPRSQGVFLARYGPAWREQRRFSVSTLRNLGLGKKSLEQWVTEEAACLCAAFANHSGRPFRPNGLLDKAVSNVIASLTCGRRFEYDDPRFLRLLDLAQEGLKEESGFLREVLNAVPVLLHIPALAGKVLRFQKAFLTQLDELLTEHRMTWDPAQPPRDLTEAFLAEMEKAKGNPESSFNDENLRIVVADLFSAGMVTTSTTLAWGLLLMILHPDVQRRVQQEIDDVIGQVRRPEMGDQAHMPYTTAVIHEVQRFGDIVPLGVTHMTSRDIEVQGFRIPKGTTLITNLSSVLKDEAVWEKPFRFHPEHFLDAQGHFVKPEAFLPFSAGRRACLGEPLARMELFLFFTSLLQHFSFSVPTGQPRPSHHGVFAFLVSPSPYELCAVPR
Sequence of human CYP1A2, CYP1A2 (gene 1544) (P05177 whole entry, looked up): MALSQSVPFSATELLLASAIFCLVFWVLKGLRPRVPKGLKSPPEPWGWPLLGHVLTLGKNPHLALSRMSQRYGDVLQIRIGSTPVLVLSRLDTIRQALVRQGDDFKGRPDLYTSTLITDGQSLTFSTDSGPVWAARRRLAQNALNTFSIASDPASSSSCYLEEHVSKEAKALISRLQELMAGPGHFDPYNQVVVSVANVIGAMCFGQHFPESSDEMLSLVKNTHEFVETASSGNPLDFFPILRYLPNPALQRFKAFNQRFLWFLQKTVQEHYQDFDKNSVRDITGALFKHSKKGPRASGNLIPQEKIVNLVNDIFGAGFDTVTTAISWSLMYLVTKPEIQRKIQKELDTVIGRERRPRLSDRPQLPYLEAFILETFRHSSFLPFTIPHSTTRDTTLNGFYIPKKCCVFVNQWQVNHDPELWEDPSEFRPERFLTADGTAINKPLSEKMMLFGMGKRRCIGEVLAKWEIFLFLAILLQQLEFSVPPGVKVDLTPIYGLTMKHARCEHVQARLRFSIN

COC(=O)c1ccc(I)cc1S(=O)(=O)NC(=O)Nc1nc(C)nc(OC)n1
inactive: [1] | [2] | [3] | [4] | [5] | [6] | [7] | [8] | [9] | [10] | [11] | [12] | [13] | [14] | [15]

c1ccc2[nH]c(-c3cscn3)nc2c1
inactive: [1] | [2] | [3] | [4] | [5] | [6] | [7] | [8] | [9] | [10] | [11] | [12] | [13] | [14] | [15]
active: [16] 2.47 µM

CC(C)(c1ccc(O)cc1)c1ccc(O)cc1
inactive: [1] | [2] | [3] | [4] | [5] | [6] | [7] | [8] | [9] | [10] | [11] | [12] | [13] | [15] | [17] | [18]
active: [1] 16.6 µM and 10.3 µM and 11.1 µM | [4] 2.8 µM | [5] 25.5 µM and 27 µM and 20 µM | [6] 13.8 µM | [7] 20.3 µM and 5.31 µM | [9] 20 µM | [10] 24.9 µM | [13] 14.5 µM | [14] 20.3 µM and 28.7 µM and 25.7 µM | [18] 12.1 µM

CC1(C)C(C=C(Cl)Cl)C1C(=O)OCc1cccc(Oc2ccccc2)c1 (configuration not stated)
inactive: [3] | [4] | [5] | [6] | [7] | [9] | [10] | [11] | [12] | [13]
active: [1] 4.13 µM | [2] 4.63 µM | [8] 14.7 µM | [14] 14.8 µM | [15] 5.14 µM

CCOC(=O)NCCOc1ccc(Oc2ccccc2)cc1
active: [2] 14.7 µM | [6] 29.1 µM | [7] 14.5 µM | [8] 25.3 µM | [9] 26.9 µM | [10] 31.8 µM | [12] 15.6 µM | [13] 30 µM | [14] 16.2 µM | [15] 20 µM | [19] 1.98 µM
inactive: [1] | [3] | [4] | [5] | [11]

CCCOC(=O)NCCCN(C)C
inactive: [1] | [2] | [3] | [4] | [5] | [6] | [7] | [8] | [9] | [10] | [11] | [12] | [13] | [15]
